Test results: PubChem BioAssay AID588773 (The Scripps Research Institute Molecular Screening Center, 2011)

Assay: pPAFAH inhibition and serine hydrolase selectivity, late-stage follow-up, selectivity assay for pPAFAH inhibitor project, biochemical, gel-based, FP-Rh fluorescence, mouse, HTS hit compounds (AID 588773)
Settings: gel-based competitive ABPP, proteome, MW 30 kDa protein, at 10 µM, stronger effect = higher value;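 active means inhibition of plasma PAF acetylhydrolase at a set limit or more at 0.1 µM, with tenfold selectivity over all off-targets; inactive means inhibition below the limit or weaker selectivity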

inhibition, inactive:
O=C(Oc1ccc(-c2ccccc2)cc1)N1CCCCC1 69%
O=C(Oc1ccc(Oc2ccccc2)cc1)N1CCC(O)CC1 5%
CCCCOC(=O)c1ccc(OC(=O)N2CCOCC2)cc1 14%
O=C(CCCSc1ccc(Cl)cc1)Nc1cc(S(=O)(=O)N2CCOCC2)ccc1O 19%
O=C(Oc1ccc(-c2ccccc2)cc1)N1CCOCC1 44%
O=C(Oc1nsnc1N1CCOCC1)N1CCOCC1 35%
O=C(/C=C/c1cccs1)c1cc(Br)ccc1OC(=O)N1CCOCC1 19%
